# Several values for one entry are separate records, joined by “and”; a condition that tells them apart may be missing. Equal entries are not always repeated. Records with an inconclusive call do not appear. Where a call stands in place of a potency, no number is given. Activity calls are given as the source filed them. Unless noted, calls follow the shape of the dose curve; as a rule, active = well fitted curve in the direction sought with a large enough effect; inconclusive = small, poorly fitted or top-dose-only effect, or another doubt; inactive = no such curve, though single readings can be large; an effect the other way counts as inactive or inconclusive.
# How the values were obtained:
# [1] = Cell Viability - LYMP2-003 (AID 965);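 also: cells exposed to compounds for 24 h before reading; nearly all actives have a fitted effect of over 50% in size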
# Procedure, shortened: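 Seed 2500 lymphoblastoid cells/well; incubate 5 hr, 37 C; add compounds; incubate 24 hr, 37 C; add CellTiter-Glo, 30 min RT; read luminescence. AC50 from Hill fit.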
# [2] = Cell Viability - LYMP2-004 (AID 966); also: nearly all actives have a fitted effect of over 65% in size
# Procedure, shortened: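 Luminescent ATP read-out (CellTiter-Glo, 30 min RT) after 24 hr compound exposure at 37 C; 2500 lymphoblastoid cells/well, complete medium. Decrease in ATP = cytotoxicity; AC50 from standard Hill model.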
# [3] = Cell Viability - LYMP2-005 (AID 967); also: series mostly up to about 92 µM
# Procedure, shortened: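 Acute cytotoxicity is scored as a concentration-dependent drop in intracellular ATP in human lymphoblastoid LYMP2-005 cells after 24 h compound treatment. ATP is quantified by luciferase luminescence, and AC50 is derived by Hill-equation modelling.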
# [4] = Cell Viability - LYMP2-011 (AID 969);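 also: cells exposed to compound for 24 hours; nearly all actives have a fitted effect of over 60% in size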
# Procedure, shortened: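 Luminescent ATP read-out (CellTiter-Glo, 30 min RT) after 24 hr compound exposure at 37 C in human lymphoblastoid cells, 2500 cells/well. Decreasing ATP indicates cytotoxicity; AC50 from standard Hill fit.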
# [5] = Cell Viability - LYMP2-013 (AID 970); also: series mostly up to about 92 µM; nearly all actives have a fitted effect of over 55% in size
# Procedure, shortened: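 CellTiter-Glo luminescence (cellular ATP) read after 30 min at RT. Cells: human lymphoblastoid line, 2500/well, 24 hr compound exposure at 37 C. Tetraoctylammonium bromide positive control; AC50 via standard Hill fit of qHTS titrations.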
# [6] = Cell Viability - LYMP2-017 (AID 972);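 also: series mostly up to about 92 µM; cells exposed to compound for 24 hours at 37 °C; nearly all actives have a fitted effect of over 55% in size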
# Procedure, shortened: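 Luminescent ATP read-out (CellTiter-Glo, 30 min RT) reports viable cell number. Cells: human lymphoblastoid line, 2500 per well, 5 hr preincubation, 24 hr compound exposure at 37 C. AC50 is derived from qHTS concentration-response data using the standard Hill model.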
# [7] = Cell Viability - LYMP2-019 (AID 973); also: nearly all actives have a fitted effect of over 55% in size
# Procedure, shortened: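 qHTS, 1536-well; 2500 cells/well; 5 hr pre-incubation, 24 hr compound exposure, 37 C; CellTiter-Glo added, 30 min RT; luminescence read; AC50 via standard Hill equation.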
# [8] = Cell Viability - LYMP2-021 (AID 974);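 also: compound exposure lasts 24 hours at 37 °C; nearly all actives have a fitted effect of over 55% in size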
# Procedure, shortened: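 ATP luminescence (CellTiter-Glo, 30 min RT) after 24 h compound exposure at 37 C; 2500 human lymphoblastoid cells/well, 5 h settle beforehand. Cytotoxicity = concentration-dependent ATP drop, AC50 by Hill fit.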
# [9] = Cell Viability - LYMP2-023 (AID 975)
# Procedure, shortened: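 CellTiter-Glo luminescence after 30 min at room temperature; decrease in intracellular ATP reflects toxicity. Cells: human lymphoblastoid line, 2500/well, 24 hr compound exposure at 37 C. AC50 fitted to standard Hill equation from concentration-response.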
# [10] = Cell Viability - LYMP2-002 (AID 977); also: series mostly up to about 92 µM
# Procedure, shortened: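 Human lymphoblastoid cells, 2500/well, complete medium; 5 h 37 C settle; compound 24 h 37 C; CellTiter-Glo, 30 min RT; luminescence. Decrease in ATP = cytotoxicity; AC50 via Hill equation.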
# [11] = Cell Viability - LYMP2-007 (AID 979);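 also: cells exposed to compound for 24 h before reading; nearly all actives have a fitted effect of over 60% in size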
# Procedure, shortened: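 qHTS cytotoxicity: 2500 cells/well, 5 hr 37 C settle, compound 24 hr 37 C, CellTiter-Glo 30 min RT, luminescence. Decrease in ATP = toxicity. AC50 by standard Hill equation; tetraoctylammonium bromide positive control.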
# [12] = Cell Viability - LYMP2-014 (AID 983); also: series mostly up to about 92 µM; nearly all actives have a fitted effect of over 50% in size
# Procedure, shortened: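 2500 cells/well, 5 hr 37 C; cpd 24 hr 37 C, complete medium; CellTiter-Glo 30 min RT, luminescence; ATP loss = toxicity; AC50 via Hill eqn; tetraoctylammonium bromide positive control.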
# [13] = Cell Viability - LYMP2-016 (AID 984)
# Procedure, shortened: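 Cells were seeded at 2500 per well and rested 5 hr before a 24 hr compound exposure at 37 C. Viability was then gauged as cellular ATP by luciferase luminescence, with AC50 values fitted to the Hill equation.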
# [14] = Cell Viability - LYMP2-018 (AID 985); also: nearly all actives have a fitted effect of over 50% in size
# Procedure, shortened: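 2500 cells/well; 5 hr 37 C; cmpd 24 hr 37 C, complete medium; CellTiter-Glo 30 min RT; luminescence. Tetraoctylammonium bromide positive control. AC50 via Hill fit.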
# [15] = Cell Viability - LYMP2-020 (AID 986)
# Procedure, shortened: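 qHTS, 2500 cells/well; 5 hr then 24 hr compound exposure, 37 C; CellTiter-Glo luminescence after 30 min RT; ATP decrease taken as cytotoxicity; AC50 via Hill equation; tetraoctylammonium bromide positive control.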
# [16] = Cell Viability - LYMP2-026 (AID 989); also: nearly all actives have a fitted effect of over 50% in size
# Procedure, shortened: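 qHTS cytotoxicity: 2500 cells/well, 5 hr 37 C, compound 24 hr 37 C, CellTiter-Glo 30 min RT, luminescence. Tetraoctylammonium bromide positive control. AC50 via standard Hill fit.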
# [17] = molecular target: Retinoic acid receptor RXR-alpha (Homo sapiens) (UniProt P19793); experiment: qHTS assay for small molecule agonists of retinoid X receptor alpha signaling (AID 588544; calls by dose curve)
# Sequence of Retinoic acid receptor RXR-alpha (Homo sapiens) (P19793 whole entry, looked up): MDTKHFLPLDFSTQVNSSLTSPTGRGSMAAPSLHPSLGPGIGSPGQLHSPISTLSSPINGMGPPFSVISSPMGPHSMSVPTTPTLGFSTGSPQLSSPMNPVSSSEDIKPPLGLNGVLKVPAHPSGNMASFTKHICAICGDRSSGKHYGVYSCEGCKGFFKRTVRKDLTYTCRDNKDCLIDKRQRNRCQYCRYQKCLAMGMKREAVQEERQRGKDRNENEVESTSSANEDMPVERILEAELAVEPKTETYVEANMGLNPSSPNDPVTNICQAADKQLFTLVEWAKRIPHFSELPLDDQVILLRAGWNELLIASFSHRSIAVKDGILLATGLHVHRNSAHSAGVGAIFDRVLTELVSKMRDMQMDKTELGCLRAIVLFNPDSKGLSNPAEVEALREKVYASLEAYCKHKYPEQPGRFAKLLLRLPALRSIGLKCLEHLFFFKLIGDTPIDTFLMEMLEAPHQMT
# [18] = qHTS assay for small molecule antagonists of retinoid X receptor alpha signaling (AID 588546); conditions: HEK293T RXRa-UAS-bla, beta-lactamase ratio, antagonist mode; measured here: W530 green channel, cytotoxicity proxy;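 also: cells stimulated with 9-cis-retinoic acid as agonist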
# Procedure, shortened: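 Beta-lactamase reporter inhibition, read as CCF4 fluorescence ratio (ex 405, em 460/530 nm) after 2 h at RT. HEK293T UAS-bla cells, 2500/well, were stimulated with 9-cis-RA at 500 or 100 nM final alongside test compound for 18 h at 37 C.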
# [19] = qHTS assay for small molecule disruptors of the mitochondrial membrane potential - 1 hr assay (AID 651754; calls by dose curve; also: nearly all actives have a fitted effect of over 35% in size; also: potency is read from the fitted curve at half-maximal effect)
# Procedure, shortened: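 Read-out: dye fluorescence at 490 nm ex/535 nm em (monomers) and 540 nm ex/590 nm em (aggregates) in HepG2 cells. Compound exposure 1 hr at 37C, followed by 30 min dye loading.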
# [20] = qHTS assay for small molecule disruptors of the mitochondrial membrane potential - 5 hr assay (AID 651755; calls by dose curve; also: nearly all actives have a fitted effect of over 40% in size; also: potency is read from the fitted curve at half-maximal effect)
# Procedure, shortened: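 Read-out: ratiometric Mito-MPS fluorescence, green monomer (ex 490/em 535) vs red mitochondrial aggregate (ex 540/em 590). HepG2 cells treated 5 hr at 37C before 30 min dye loading.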
Structure (SMILES),Potency [1],Potency [2],Potency [3],Potency [4],Potency [5],Potency [6],Potency [7],Potency [8],Potency [9],Potency [10],Potency [11],Potency [12],Potency [13],Potency [14],Potency [15],Potency [16],Potency [17],max response [18],Potency [19],Potency [20]
C=CC(=C)C,inactive,inactive,inactive,inactive,inactive,inactive,inactive,inactive,inactive,inactive,inactive,inactive,inactive,inactive,inactive,inactive,inactive,-1.77%,inactive,inactive
CCOc1ccc(N)cc1,inactive,inactive,inactive,inactive,inactive,inactive,inactive,inactive,inactive,inactive,inactive,inactive,inactive,inactive,inactive,inactive,inactive,-4.66%,inactive,inactive
CC(C)(C)OOC(C)(C)C,inactive,inactive,inactive,inactive,inactive,inactive,inactive,inactive,inactive,inactive,inactive,inactive,inactive,inactive,inactive,inactive,inactive,-12.4%,inactive,inactive
C=CC(C)=O,inactive,inactive,inactive,inactive,inactive,inactive,inactive,inactive,inactive,inactive,inactive,inactive,inactive,inactive,inactive,inactive,inactive,-5.91%,inactive,inactive
C=CCOC(=O)c1ccccc1N,inactive,inactive,inactive,inactive,inactive,inactive,inactive,inactive,inactive,inactive,inactive,inactive,inactive,inactive,inactive,inactive,inactive,-12.2%,inactive,inactive
c1ccc2c(c1)CCCC2,inactive,inactive,inactive,inactive,inactive,inactive,inactive,inactive,inactive,inactive,inactive,inactive,inactive,inactive,inactive,inactive,inactive,-8.06%,inactive,inactive
Nc1c(Cl)c(Cl)nc(C(=O)O)c1Cl,inactive,inactive,inactive,inactive,inactive,inactive,inactive,inactive,inactive,inactive,inactive,inactive,inactive,inactive,inactive,inactive,inactive,15% and 5.55% and 11.1%,inactive,inactive
Nc1ccccc1Cl,inactive,inactive,inactive,inactive,inactive,inactive,inactive,inactive,inactive,inactive,inactive,inactive,inactive,inactive,inactive,inactive,inactive,-3.04%,inactive,inactive
CC(C)(c1ccccc1)c1ccc(O)cc1,inactive,inactive,inactive,inactive,inactive,inactive,inactive,inactive,inactive,inactive,inactive,inactive,inactive,inactive,inactive,inactive,inactive,-11.5%,26.6 µM (active),33.5 µM (active)
Cc1ccc2ccccc2c1,inactive,inactive,inactive,inactive,inactive,inactive,inactive,inactive,inactive,inactive,inactive,inactive,inactive,inactive,inactive,inactive,inactive,-12.4%,inactive,inactive
C=CCOC(C)=O,inactive,inactive,inactive,inactive,inactive,inactive,inactive,inactive,inactive,inactive,inactive,inactive,inactive,inactive,inactive,inactive,inactive,-2.08%,inactive,inactive
ClC(Cl)(Cl)c1ccccc1,inactive,inactive,inactive,inactive,inactive,inactive,inactive,inactive,inactive,inactive,inactive,inactive,inactive,inactive,inactive,inactive,inactive,-5.33% and -1.27%,inactive,inactive
C=CC(=O)OCC,inactive,inactive,inactive,inactive,inactive,inactive,inactive,inactive,inactive,inactive,inactive,inactive,inactive,inactive,inactive,inactive,inactive,-8.36%,inactive,inactive
Oc1ccc(Cl)cc1Cl,inactive,inactive,inactive,inactive,inactive,inactive,inactive,inactive,inactive,inactive,inactive,inactive,inactive,inactive,inactive,inactive,inactive,-7.11% and -14.1%,inactive,inactive
CCSC(=O)Cl,inactive,inactive,inactive,inactive,inactive,inactive,inactive,inactive,inactive,inactive,inactive,inactive,inactive,inactive,inactive,inactive,inactive,-5.71%,inactive,inactive
CCCCCCCC(=O)Cl,inactive,inactive,inactive,inactive,inactive,inactive,inactive,inactive,inactive,inactive,inactive,inactive,inactive,inactive,inactive,inactive,inactive,-7.27%,inactive,inactive
Cc1ccc(O)c(C)c1,inactive,inactive,inactive,inactive,inactive,inactive,inactive,inactive,inactive,inactive,inactive,inactive,inactive,inactive,inactive,inactive,inactive,-12.5% and -7.89% and -6.08%,inactive,inactive
c1ccc(OP(Oc2ccccc2)Oc2ccccc2)cc1,inactive,inactive,inactive,inactive,inactive,inactive,inactive,inactive,inactive,inactive,inactive,inactive,inactive,inactive,inactive,inactive,inactive,-3.76% and -10.6%,inactive,inactive
